Screens: PubChem BioAssay, National Center for Advancing Translational Sciences (NCATS)
Most compounds without a hit are left out; they make up all but 4.7% or so of the library.
TRHR PAM: qHTS for Small Molecule Agonists and Allosteric Enhancers of Human TRH Receptor: Primary Screen for Enhancers; Thyrotropin-releasing hormone receptor (Homo sapiens), P34981; TRHR cells, fluo-8 calcium fluorescence, EC20 TRH enhancement; enhancement, % at 2 µM; hit rate 0.66% among 360,000; in the data active = enhancement above about 30%; also: 0% is about no effect
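TRHR-expressing cells loaded with fluo-8 calcium dye were read kinetically (ex 480/em 530) during compound addition, then stimulated with an EC20 of TRH (10 nM final). Enhancement of the Gq-mediated intracellular calcium response was scored.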
D1 potentiator: Potentiators of Human D1 Dopamine Receptor: qHTS; D(1A) dopamine receptor (Homo sapiens), P21728; HEK293 TREx D1 cells, calcium flux, dopamine EC20 potentiation; potentiation, % at 10 µM; hit rate 0.036% among 360,000; AID 504651, 2011; in the data active = potentiation above about 30%; also: 0% is about no effect
Target sequence (P21728 whole entry, looked up): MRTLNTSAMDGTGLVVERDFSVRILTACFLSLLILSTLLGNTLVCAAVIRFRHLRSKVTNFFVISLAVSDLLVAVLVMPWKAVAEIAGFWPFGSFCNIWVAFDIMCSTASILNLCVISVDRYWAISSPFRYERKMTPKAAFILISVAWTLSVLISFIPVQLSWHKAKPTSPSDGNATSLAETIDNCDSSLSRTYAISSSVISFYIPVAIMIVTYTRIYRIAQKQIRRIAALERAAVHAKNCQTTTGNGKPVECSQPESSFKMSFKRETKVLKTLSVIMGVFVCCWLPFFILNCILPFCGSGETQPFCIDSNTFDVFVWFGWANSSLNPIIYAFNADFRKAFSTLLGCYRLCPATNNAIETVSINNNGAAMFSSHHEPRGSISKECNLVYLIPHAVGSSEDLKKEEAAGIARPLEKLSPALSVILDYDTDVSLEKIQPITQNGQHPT
D1 antagonist: Antagonist of Human D 1 Dopamine Receptor: qHTS; HEK293 TREx D1 cells, calcium flux, dopamine EC80; stronger effect = lower value; D(1A) dopamine receptor (Homo sapiens), P21728; hit rate 3.2% among 360,000; activity change, negative = inhibition, % at 10 µM; in the data active = activity change below about -30%; also: % is scaled to controls: 0 for no effect and ±100 for the full control effect
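Allosteric or orthosteric antagonism assessed as attenuation of the calcium response to EC80 dopamine, added 180 s after compound, in induced HEK293 Trex D1 cells loaded with no-wash calcium dye.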
D1 agonist: Allosteric Agonists of the Human D1 Dopamine Receptor: qHTS. D(1A) dopamine receptor (Homo sapiens), P21728. HEK293 T-REx D1 cells, calcium flux, agonist mode. activation, % at 2 µM. hit rate 1% among 360,000. AID 504660, 2011; also: 0% is about no effect
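Agonism was scored from calcium flux recorded over 180 s (1 read/s) after pintool compound addition, following a 10-cycle baseline. Cells were inducible force-coupled HEK293 TREx D1, plated overnight at 30 C and loaded with no-wash calcium dye.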
TRHR ag: qHTS for Small Molecule Agonists and Allosteric Enhancers of Human TRH Receptor: Primary Screen for Agonists. Thyrotropin-releasing hormone receptor (Homo sapiens), P34981. TRHR cells, calcium flux fluo-8, FDSS agonist mode. activation, % at 2 µM. hit rate 0.18% among 360,000. AID 493084, 2011; also: 0% is about no effect
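Fluo-8-loaded TRHR cells; 10 s baseline, compound added, kinetic Ca2+ fluorescence read 1/s, agonist mode.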
* hit, by the source's call. Rule as the data show it, unless noted: active = activation above about 30%; inactive = the rest.

SMILES	TRHR PAM	D1 potentiator	D1 antagonist	D1 agonist	TRHR ag
CNCC[C@H](Oc1cccc2ccccc12)c1cccs1	9	-1	-27	61*	5
O=C(NCCCNc1ccc(C(F)(F)F)cc1[N+](=O)[O-])c1ccc(Cl)cc1	3	-3	11	0	0
COc1ccc(-c2[nH]ncc2CN2CCCN(c3ccccc3)CC2)c(F)c1	-4	1	-25	8	1
CNS(=O)(=O)c1cnccc1N1CCN(c2cccc(Cl)c2)CC1	2	-9	-31*	11	2
Cc1cccc(Cn2c(SCc3ccc(C(=O)NCc4cccs4)cc3)nc3ccncc32)c1	13	1	12	15	1
CCn1ccc2cc(S(=O)(=O)N3CCCN(C(=O)Nc4cccc(Cl)c4)CC3)ccc21	-2	1	-2	3	0
O=C(NCc1ccc2c(c1)OCO2)C(=O)NCC1CCCO1 (configuration not stated)	0	1	-9	1	0
COC(=O)c1c(NC(=O)CCCOc2cccc(C)c2)sc2c1C(C(=O)OC)CC2 (configuration not stated)	-4	0	5	12	0
CC1(C)CCN2CCC(C)(C)c3c(O)ccc1c32	2	-6	26	207*	34*
O=c1[nH]ncc2c3ccccc3n(Cc3cccc(Cl)c3)c12	-2	-4	13	52*	10
CCCCCCCNC(=O)COc1ccc2c(c1)C(=O)CC(C)(C)O2	6	-3	14	0	0
Cc1ccc(C)c(N2CCN(S(=O)(=O)c3ccc(-c4cc(C)no4)s3)CC2)c1	-4	3	-7	5	1
COc1cc(/C=N/NC(=O)CNC(=O)/C=C/c2ccco2)cc(OC)c1OC	31*	-3	2	3	0
O=C(CCSc1ccc(Cl)cc1)c1ccco1	-2	-6	-9	2	-1
COc1cccc(OC)c1C(=O)Nc1cc2c(cc1N1CCOCC1)n(C)c(=O)n2C	8	-2	-4	3	0
COCCNC(=O)CN(CCc1ccccc1)S(=O)(=O)c1ccc(Br)cc1	-7	-12	13	1	0
CSc1ccc(CN2CCN(C(=O)c3ccc([N+](=O)[O-])cc3)CC2)cc1	-11	-10	-60*	9	0
CC(=O)NS(=O)(=O)c1ccc(NC(=O)c2ccc(-n3nc(C)cc3C)cc2)cc1	2	9	-7	3	1
COc1ccccc1CNC(=O)CCCn1c(=O)c2cccn2c2ccccc21	-8	-4	-36*	26	-1
O=C(CSc1ncn[nH]1)Nc1ccccc1C(=O)O	-7	0	8	0	0
COc1cc(CN(C(=O)c2cccc(C)c2)c2ccccn2)cc(OC)c1OC	1	0	6	-3	0
COc1ccccc1Cn1c(CNS(=O)(=O)c2c(C)cc(C)cc2C)nc2cccnc21	-6	-7	-21	2	0
CCOc1cccc(C(=O)NC(=S)Nc2ccc(N3CCN(CC)CC3)cc2)c1	1	-13	-44*	19	0
CCCCNC(=S)Nc1cc(S(=O)(=O)N2CCCCC2)ccc1C	-12	-15	-37*	23	1
COc1ccc(C(=O)c2c(C)c3ccccc3n2CC(O)CNC(C)C)cc1 (configuration not stated)	13	0	-20	60*	3
SMILES	TRHR PAM	D1 potentiator	D1 antagonist	D1 agonist	TRHR ag
CCc1nc2c(c(=O)c3ccccc3n2C)c(=O)n1C1CCCCCC1	-10	-2	-28	195*	39*
CCOc1ccccc1N(CC(=O)N(C)Cc1ccccc1)S(=O)(=O)c1ccccc1	8	-18	-37*	9	0
OC1CCCN(CC(O)COc2ccc(-c3ccccc3)cc2)C1 (configuration not stated)	-2	-7	5	30*	1
CC1=CC(=O)C=C(C)C1=NOc1ccccc1[N+](=O)[O-]	1	-2	-66*	0	0
O=C(COC(=O)c1cc(-c2ccccc2)nc2ccccc12)Nc1ccc2c(c1)OCO2	-4	-3	-42*	2	0
Cn1c(CN2CCCC2)nc2cc(NS(=O)(=O)c3ccc(Cl)cc3)ccc21	6	-6	-14	47*	2
O=C(NCc1ccccc1Cl)c1ccc(CS(=O)(=O)c2ccc(Br)cc2)o1	40*	-3	3	46*	0
CCNC(=S)NNC(=O)c1csc(C(C)C)c1	3	15	11	-1	0
CCN(CC)CCCNC(=O)c1cn(CC)c2ccc(S(=O)(=O)N(C)C3CCCCC3)cc2c1=O	4	0	15	2	0
O=C(CC1Sc2ccccc2NC1=O)c1ccc(Br)cc1 (configuration not stated)	3	-5	-56*	0	0
Cc1ccc(S(=O)(=O)Nc2cnc3ccccc3c2)cc1	7	3	-3	9	1
O=C(NC1CCCCC1)c1cc(S(=O)(=O)N2CCOCC2)ccc1Cl	12	-4	-17	1	0
COc1ccc(NC(=O)c2nnn(Cc3ccccc3C)c2N)c(OC)c1	6	1	0	5	1
COC(=O)c1cn(C(=O)c2ccc(OC)c(OC)c2)c2ccccc12	2	0	-47*	3	0
NC(=O)[C@@H]1CCCN1Cc1nc(Cc2cccc(C(F)(F)F)c2)no1	-2	-2	-1	1	0
COC1=CC(=Cc2c(N)n3nc(CC(=O)N4CCOCC4)sc3nc2=O)C=C(OC)C1=O	8	2	0	191*	0
O=C(Nc1cccc2ccccc12)/C(=C/c1cccc([N+](=O)[O-])c1)NC(=O)c1cccs1	34*	-4	7	1	0
COc1ccc(NC(=O)c2cccc(S(=O)(=O)N3CCN(C)CC3)c2)c(OC)c1	-2	-8	19	-1	0
Cc1nn(CCc2nn[nH]n2)c2nc(C(F)(F)F)cc(C(F)(F)F)c12	-15	-4	-4	6	3
CN1C(=O)CC(c2ccco2)Sc2ccccc21 (configuration not stated)	35*	-5	-20	2	0
CC(C)Cn1cc(NC(=O)N2CCN(c3cccc(Cl)c3)CC2)c2ccccc2c1=O	4	1	-12	-1	-1
O=C(NC1CCCC1)C(c1ccc(F)cc1)N(C(=O)Cc1cccs1)c1ccc2c(c1)OCCO2 (configuration not stated)	30*	-3	9	2	0
Cc1nc2c(c(=O)c3ccccc3n2C)c(=O)n1-c1ccccc1	-8	-4	19	1	1
CCOc1ccccc1NC(=O)COC(=O)CN(C)S(=O)(=O)c1ccc(C)cc1	1	-8	-45*	25	0
